High-throughput results deposited in PubChem BioAssay by several laboratories.
Sampled rows, rich in hits. Any-hit rate of the full collection: about 1.3%.
NCOA2 inhibitor: human SRC2 (NCOA2) inhibition; Q15596; HEK293 GAL4-SRC2 luciferase reporter, luminescence; inhibition, % at 9 µM; 0.17% of 370,000 active;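 active = inhibition above the mean inhibition of all tested compounds plus 3 SD, set per campaign, cut at about 52% in these data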;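 note: 0% = DMSO treated cells and 100% = cells given Gossypol at 36 µM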
NR5A2 inv ag: inverse agonists of human LRH-1 (NR5A2). inhibition, % at 3.6 µM. HEK293T StAR-luciferase reporter, LRH-1 transfected, 24 h. O00482. 0.13% of 360,000 active;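 active = inhibition above the mean inhibition of all tested compounds plus 3 SD, cut at about 73% in these data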;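 note: 0% = DMSO wells and 100% = reporter-only cells lacking LRH-1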
NR2F2 inh: blocks human COUP-TFII nuclear receptor; P24468; HEK293T NGFI-A luciferase reporter, luminescence; inhibition, % at 8.6 µM; 0.7% of 370,000 active; AID 686940;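 active = inhibition above a per-plate cutoff, mean inhibition of test wells between control levels plus 3 SD, cut at about 38% in these data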;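 note: cells cotransfected with COUP-TFII expression vector driving the NGFI-A reporter; 0% = median of COUP-TF2 test wells and 100% = reporter-only cells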
NCOA3 inh: inhibitors of human steroid receptor coactivator 3 (SRC3) | Q9Y6Q9 | HEK293 GAL4-SRC3 luciferase reporter, luminescence | inhibition, % at 3.6 µM | 0.17% of 360,000 active;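 active = inhibition above a per-campaign cutoff, the mean of all compounds plus 3 SD, cut at about 60% in these data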;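 note: 0% = DMSO-treated cells and 100% = gossypol-treated cells at 36 µM; higher means less SRC3-driven luciferase light from the GAL4 reporter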
Gli-Sufu antag: blocks Gli-Sufu signaling in a luciferase reporter; 0.74% of 340,000 active; inhibition, % at 5 µM; Sufu-KO-LIGHT fibroblasts, Gli luciferase reporter luminescence;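 active = inhibition above about 55%, limit read from the data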;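 note: 0% = DMSO-treated cells and 100% = wells with medium but no cells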
SRC1 inh: human NCOA1 inhibition. AID 588354. inhibition, % at 3.6 µM. Q15788. 0.12% of 360,000 active. HEK293 GAL4-SRC1 luciferase reporter, luminescence;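 active = inhibition above the campaign mean plus 3 SD, with each screening campaign given its own cutoff, cut at about 60% in these data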;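 note: 0% = DMSO treated cells and 100% = gossypol at 36 µM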
VP16 Luc counter: VP16 inhibition counter-screen for COUP-TFII | shares compounds with NR2F2 inh | AID 687007 | 25% of 2,500 active | inhibition, % at 8.5 µM | HEK293 Gal4-VP16 luciferase reporter, luminescence; in the data active = inhibition above about 13%
NR2F2 inh conf: confirmation of human COUP-TFII (NR2F2) inhibitors; 45% of 2,500 active; inhibition, % at 8.5 µM; HEK293 NGFI-A luciferase reporter, luminescence; shares compounds with NR2F2 inh;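 active = mean inhibition over three repeats above a set limit taken from the earlier primary screen, cut at about 38% in these data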;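 note: 100% = cells given the luciferase reporter alone without the COUP-TF2 vector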
Numbers without * were called inactive; . = no result shown; ! = not active in a repeat.

SMILES	NCOA2 inhibitor	NR5A2 inv ag	NR2F2 inh	NCOA3 inh	Gli-Sufu antag	SRC1 inh	VP16 Luc counter	NR2F2 inh conf
CCOC(=O)c1c(-c2cc(OC)c(OC)c(OC)c2)csc1N	-14	-21	-29	0	.	-28	.	.
COc1ccc(Nc2sc(C(=O)c3ccc(Cl)cc3)c(N)c2C(=O)Nc2ccccc2OC)cc1	27	6	2	7	26	-5	.	.
CCC1(C)Cc2c(sc(NC(=S)NC(=O)c3ccccc3)c2C#N)CO1 (stereo not drawn)	-13	-8	-11	-27	-11	-29	.	.
Cc1cc(CSc2ccccc2)ccc1NC(=O)c1ccc(CN2CCOCC2)cc1	5	40	63*	30	40	32	3	61*
C[C@@H]1COc2cccc(NCCCN3CCOCC3)c2S(=O)(=O)N1	-6	.	-7	.	.	.	.	.
CC1(C)CC(=O)C=C(c2ccc(-c3cnc4ccccc4c3)cc2)C1=O	16	7	42*	-23	.	-26	-62	78*
Cc1cccc(-c2cccc(NC(=O)C3CCCN(C(=O)c4csc(C)n4)C3)c2)c1 (stereo not drawn)	7	25	42*	7	4	19	-35	18
CC(C)(C)C(=O)NCCCc1nc2ccccc2n1CCCOc1ccc(Cl)cc1	46	5	60*	19	4	-2	0	22
C=CCCC1CN(Cc2ccc(OC)cc2)S(=O)(=O)c2c(Oc3ccc(C)cc3)cccc2O1 (stereo not drawn)	-6	.	0	.	.	.	.	.
CCNC(=O)N1CCN(c2ccc(N3CCN(C(=O)NCC)[C@H](C)C3)c(C)c2)[C@H](C)C1	15	.	-1	.	.	.	.	.
Clc1ccc2nc(CNc3nc(N4CCOCC4)nc4c3ncn4-c3ccsc3)[nH]c2c1	.	.	70*	.	.	.	19*	45*
O=C(COc1ccc(C(=O)c2ccc(F)cc2)cc1)Nc1cccc(S(=O)(=O)N2CCOCC2)c1	13	-1	48*	-5	3	9	-8	33
CCOc1ccc(-c2cc(CCCC(=O)NCc3ccco3)no2)cc1	60*	9	43*	-20	41	-3	-5	-14
Cc1cc2sc3ccc(C#CC4(O)CCCCC4)cc3c(=O)c2cc1C	82*	78*	89*	87*	.	88*	89*	109*
O=C(O)CCCCCCCCc1cn(Cc2ccc(C(=O)c3ccccc3)cc2)nn1	-11	-3	-1	3	-11	-4	.	.
O=C(C1CC1)N1CCN(c2ccnc3cc(Cl)ccc23)CC1	-1	1	23	-5	32	-2	.	.
CCOC(=O)N1c2ccccc2Sc2ccccc21	-5	3	31	12	-7	20	.	.
O=C(N[C@H](C(=O)N1CCC[C@H]1C(=O)NC1CCCC1)c1ccccc1)C1CCCC1	24	.	-8	.	.	.	.	.
O=[N+]([O-])c1ccc(Sc2cccc[n+]2[O-])c2nonc12	93*	90*	101*	84*	86*	89*	96*	105*
COC(=O)c1c(-c2cccc3ccccc23)csc1NC(=O)Cc1ccc(OC)c(OC)c1	10	-3	41*	11	25	3	2	29
Cc1cccc(CCN2C(N(C)C)=NC[C@@H]2Cc2ccccc2)c1	-21	8	1	9	33	12	.	.
C=CCCC1CN(Cc2ccc(OC)cc2)S(=O)(=O)c2c(NCc3cc(OC)c(OC)c(OC)c3)cccc2O1 (stereo not drawn)	-7	.	43*	.	.	.	0	28
O=C(Nc1ccc(-c2nc3ccccc3s2)cc1)c1cc(-n2cnnc2)ccc1Cl	-24	25	70*	-4	18	-16	-16	52*
Cc1nc2c(-c3ccc(F)cc3)cnn2c(N)c1-c1ccc(F)cc1	-31	28	47*	38	32	1	-89	18
CC1=CC(C)(C)Nc2ccc(OC(=O)c3cccnc3)cc21	39	22	9	-8	5	-4	.	.
SMILES	NCOA2 inhibitor	NR5A2 inv ag	NR2F2 inh	NCOA3 inh	Gli-Sufu antag	SRC1 inh	VP16 Luc counter	NR2F2 inh conf
O=C(Nc1cc(Sc2ccccn2)cc([N+](=O)[O-])c1)c1cccc(F)c1	12	20	42*	12	22	-7	-1	19
CC(C)[C@H](NC(=O)c1ccc(Cl)cc1Cl)C(=O)N1CCC[C@H]1C(=O)NCCc1ccccc1Cl	4	.	9	.	.	.	.	.
O=C1CCCC[C@@H](O)[C@H](O)C[C@H](c2ccccc2)O1	3	-30	5	.	.	.	.	.
COc1cccc(-c2nnc(SCc3cc(C)ccc3C)n2Cc2ccco2)c1	18	.	41*	.	.	.	9	11
COC(=O)c1ccc(COc2cccc3c2CCN(Cc2cccc(C)c2)C3=O)o1	-1	-9	38*	8	28	-2	-4	-1
O=S(=O)(c1ccc(C(F)(F)F)cc1)N1CCCc2nc(-c3ccc(F)cc3)ccc21	-30	.	-2	.	.	.	.	.
Cc1cc(-c2ccc(C)c(S(=O)(=O)NCCCN3CCCCCC3)c2)on1	-3	-6	-11	-5	18	-25	.	.
CCCCCCn1ccc(=N)cc1	-1	35	76*	-17	5	-7	4	50*
Cc1cccc(C)c1NC(=O)C1(C)CCC(=O)N1CCc1c[nH]c2ccccc12 (stereo not drawn)	-33	15	6	-4	.	-3	.	.
CCOC(=O)N1CCC(NC(=O)c2ccc3c(c2)N(C)C(=O)/C(=C/c2cccc(OC)c2)S3)CC1	31	21	40*	12	27	8	12	53*
CCOCCCNC(=O)C(NC(=O)c1ccc(NC(C)=O)cc1)c1ccc(Cl)cc1 (stereo not drawn)	5	11	-8	-7	4	2	.	.
CCOC(=O)N/N=C/c1c(C)nn(-c2ccccc2Cl)c1Cl	-100	-60	-45	-43	-81	-85	.	.
C[C@@H]1CN([C@@H](C)CO)S(=O)(=O)c2ccc(Br)cc2O[C@H]1CN(C)C(=O)Cc1cccnc1	-3	-15	-15	3	.	0	.	.
COCCCNC(=O)C[C@H]1C[C@@]2(C(=O)OC)C(=C[C@H](C(C)(C)C)O[C@@H]2C)N(CCc2ccc(OC)c(OC)c2)C1=O	-10	.	-2	.	.	.	.	.
